# Assay results reported in PubChem BioAssay AID624305 (National Center for Advancing Translational Sciences (NCATS), 2012).
# Results filed as inconclusive are left out. Where a call stands in place of a potency, no number is given. Active and inactive are the calls of the source. Calls follow the shape of the dose curve; as a rule, active = well fitted activation curve with a large enough effect; inconclusive = small, poorly fitted or top-dose-only effect; inactive = no such curve, though single readings can be large or run the other way.
# Test: qHTS assay for re-activators of p53 using a Luc reporter: Hit Validation; also: nearly all actives have a fitted effect of over 75% in size
# Conditions: p53-responsive luciferase reporter cells, luminescence, H1299 line expressing heat-sensitive Ala138Val p53; series mostly up to 46.1 µM
# Summary of the method: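 Hit confirmation with a 1:5 dilution series, at 37 deg C for 24 hrs, in H1299 cells co-expressing temperature-sensitive p53-A138V and p53-responsive luciferase. Nocodazole served as control; luminescence read after 10 min with detection reagent.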
# Potency is read from the fitted curve at half-maximal effect.
SMILES,Potency,activation
Cc1ccc2nc(N3C(=O)C(O)=C(C(=O)c4ccc(C)o4)C3c3ccco3)sc2c1 (stereo not drawn),inactive,
Cc1ccsc1C(=O)Nc1ccc2c(c1)OCCO2,0.326 µM (active),
COc1ccc(C(=O)C(CN2CCCC2)c2ccccc2)cc1 (stereo not drawn),inactive,
O=C(Nc1nc2ccccc2s1)c1ccc2c(c1)OCO2,0.206 µM (active),
Cc1cccc(NC(=S)NC(=O)C2CC2)c1,inactive,
COc1ccc(-c2csc(NCc3ccco3)n2)cc1C,18.4 µM (active),
CC(C)(C)c1ccc(NC(=O)COC(=O)c2ccc(NS(=O)(=O)c3ccc(F)c(F)c3)cc2)cc1,inactive,
Cc1ccc(C(=O)CC(Nc2ccc(F)cc2)c2ccccc2)cc1 (stereo not drawn),inactive,
Cc1cccc(NC(=O)c2ccccn2)c1C,14.6 µM (active),
Cc1cc(C(=O)Nc2nc3c(s2)CCCC3)cs1,0.231 µM (active),
CC(=O)N1CCN(C(=O)COC(=O)COc2c(C)cc(C)cc2C)CC1,inactive,
C/C(=N/NC(=O)c1ccc2c(c1)OCO2)c1ccc(NC(=O)C(F)(F)F)cc1,9.2 µM (active),
COc1ccccc1NS(=O)(=O)c1ccc(C(=O)Nc2ncccc2O)cc1,inactive,
O=C(CC1NC2CCCCC2NC1=O)Nc1ccc2c(c1)OCO2 (stereo not drawn),inactive,
Cc1cccc(/C(N)=N/OC(=O)c2ccc3c(c2)OCO3)c1,9.2 µM (active),
CCc1ccc(NC(=O)c2cnn3ccccc23)cc1,0.92 µM (active),
Cn1ncc([N+](=O)[O-])c1C(=O)Nc1ccc(C2CCCCC2)cc1,inactive,
Clc1ccc(Nc2nc(-c3cccs3)cs2)nc1,4.11 µM (active),
Cc1ccc(C)c(C(=O)COC(=O)c2n[nH]c3ccccc23)c1,18.4 µM (active),

SMILES,Potency,activation
CCc1cc2c(=O)c(-c3ccc4c(c3)OCCO4)coc2cc1OS(C)(=O)=O,4.61 µM (active),
C/C(=N\NC(=S)NC(C)C)c1ccc(Cl)s1,inactive,
COc1ccc(N2C(=O)CC(Cc3ccc(Br)cc3)C2=O)cc1 (stereo not drawn),inactive,
CC(C)(C)c1cc(-n2ccnc2)n2ncc(-c3ccc(Cl)cc3)c2n1,inactive,
Fc1ccccc1/C=C/c1ccc2ccccc2n1,0.731 µM (active),
Cc1ccc(/C=N/NC(=O)c2cccs2)s1,5.8 µM (active),
Cc1cnc(C(=O)OCC(=O)Nc2ccc(OCc3ccccc3)cc2)cn1,18.4 µM (active),
Cc1ccc(C(=O)N2CC(=O)Nc3ccc(F)cc3C2c2ccc(F)cc2)cc1[N+](=O)[O-] (stereo not drawn),inactive,
COc1cccc(-c2cn3nc4c(nc3n2)CCCC4)c1,0.116 µM (active),
COc1cccc(NC(=O)CCN2CCOCC2)c1,inactive,
O=C(COC(=O)c1ccc(F)cc1)NC1CC1,inactive,
CC(C)N1CCc2c(sc(NC(=S)NC(=O)c3ccccc3)c2C#N)C1,,7.78% [at 9.22 µM] (inactive)
Cc1ccc(C(=O)NCC(=O)N2CCCCCC2)cc1,inactive,
CC(=O)c1c(C)[nH]c(C(=O)OCC(=O)c2ccc(C)s2)c1C,inactive,
Cc1cc(C(=O)NC2CCCCC2)c(C)n1-c1ccc(F)cc1,8.2 µM (active),
CC12CN(C(=O)c3cccc([N+](=O)[O-])c3)C3(C#N)CC1CCC23C (stereo not drawn),inactive,
COc1ccc(-c2nnc(-c3ccc(Br)o3)o2)cc1OC,inactive,
Cc1cccc(NC(=O)c2oc3c(c2C)C(=O)CC(C)(C)C3)n1,inactive,
CCOC(=O)C1CCN(S(=O)(=O)Cc2ccccc2)C1=O (stereo not drawn),inactive,
